Experimental data: PubChem BioAssay AID1159580 (chemical genetic matrix, 2015)
Out of some 5,500 compounds screened, about 2,000 (36%) were called active. Another 18% or so got no clear call; they are omitted. No stated cut-off is given here; in the data, active means normalized growth mostly below about 0.91 (no sharp cut-off); inconclusive means no clear call, values can overlap the other calls; inactive means mostly above about 0.92. This is one part of the list.

Experiment: chemical genetic growth profiling, strain panel (AID 1159580);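 further: tested at 20 µM; growth read once vehicle control cultures reached saturation at 30 °C; 1 = growth at the plate median or of vehicle wells; lower values mean less growth of the strain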
Conditions: S. cerevisiae deletion strains, growth OD

Measured: normalized growth

C#CCN(C)CCCOc1ccc(Cl)cc1Cl
inactive: locus YAL040C, strain CLN3, hits give low values 1.01 | locus YCL061C, strain MRC1 (second series), hits give low values 0.989 | locus YDR150W, strain NUM1, hits give low values 0.974 | locus YDR363W, strain ESC2, hits give low values 0.991 | locus YER002W, strain NOP16, hits give low values 0.993 | locus YMR263W, strain SAP30, hits give low values 1 | locus YMR307W, strain GAS1, hits give low values 0.989 | locus YNL175C, strain NOP13, hits give low values 1 | locus YNL197C, strain WHI3, hits give low values 1 | locus YNL224C, strain SQS1, hits give low values 1.01 | locus YNL322C, strain KRE1, hits give low values 0.993 | locus YOR083W, strain WHI5 (second series), hits give low values 0.896 | locus YPL055C, strain LGE1, hits give low values 0.961
